PubChem BioAssay
Activity calls are given as the source filed them. The rule behind the calls is not given here.

What follows are molecules tested against Pantothenate synthetase (Mycobacterium tuberculosis (strain ATCC 25618 / H37Rv)) (UniProt P9WIL5) (assay: Recombinant Mtb pantothenate synthetase (PanC) inhibitors, coupled enzyme, confirmatory (AID 375;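 note: 0% = full reaction with vehicle and 100% = no enzyme background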)). Details: coupled enzyme assay; at 10 µM, hits give high values.
Pantothenate synthetase (Mycobacterium tuberculosis (strain ATCC 25618 / H37Rv)), sequence (P9WIL5 whole entry, looked up): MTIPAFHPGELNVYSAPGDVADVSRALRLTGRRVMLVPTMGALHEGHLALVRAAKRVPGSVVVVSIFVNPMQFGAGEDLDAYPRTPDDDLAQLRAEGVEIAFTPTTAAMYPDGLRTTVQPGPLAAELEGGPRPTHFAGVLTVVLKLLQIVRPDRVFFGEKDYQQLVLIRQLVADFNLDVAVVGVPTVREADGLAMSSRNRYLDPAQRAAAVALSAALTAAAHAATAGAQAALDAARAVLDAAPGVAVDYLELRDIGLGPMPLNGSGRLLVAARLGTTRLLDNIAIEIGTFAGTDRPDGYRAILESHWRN

Question: Which inhibition does the source give for `O=C1CC(c2ccco2)CC(O)=C1C=NCCN1CCNCC1` (stereo not given) here?
Answer: 0% (inactive)

Question: With `CC(=O)N1CCN(S(=O)(=O)c2cccc(C(=O)Nc3ccc4c(c3)CCC4)c2)CC1` as the molecule, how does the inhibition read?
Answer: 0% (inactive)

Question: How did the inhibition turn out when `CC(C)C1N=C2c3ccccc3N=C(SCc3cc(=O)n4ccccc4n3)N2C1=O` (stereo not given) was run?
Answer: 6% (inactive)

Question: With `CCC(=O)c1ccc(OC(=O)c2ccc(Br)o2)cc1` as the molecule, how does the inhibition read?
Answer: 7% (inactive)

Question: Which inhibition does the source give for `COc1ccc(-c2nnc(-c3ccc(N)cc3)o2)cc1` here?
Answer: 4% (inactive)

Question: Which inhibition does the source give for `OCCNc1ncnc2c1c(-c1ccccc1)c(-c1ccccc1)n2Cc1ccco1` here?
Answer: 1% (inactive)

Question: With `O=C(c1ccco1)N1CCN(c2c(-c3ccccc3)c3cc(Cl)ccc3[nH]c2=O)CC1` as the molecule, how does the inhibition read?
Answer: 5% (inactive)

Question: `CCCCn1cnc2c1c(=O)n(C)c(=O)n2C` was tested. Which inhibition did it give?
Answer: 2% (inactive)

Question: `N#Cc1ccc(COC(=O)Cn2nnc(-c3ccccc3)n2)cc1` was tested. Which inhibition did it give?
Answer: 0% (inactive)

Question: With `Cc1ccc(CNC(=O)C2CCCN(S(=O)(=O)c3cnc[nH]3)C2)cc1` (stereo not given) as the molecule, how does the inhibition read?
Answer: 2% (inactive)

Question: `CCOC(=O)CSC1=C(C#N)C(c2ccc3c(c2)OCO3)CC(=O)N1` (stereo not given) was tested. Which inhibition did it give?
Answer: 0% (inactive)

Question: For `CC(C)(C)c1ccc(OCC(=O)O)cc1`, which inhibition is on record?
Answer: 1% (inactive)

Question: For `Cc1nc2ccccc2c2oc(C(=O)NCC3COc4ccccc4O3)cc12` (stereo not given), which inhibition is on record?
Answer: 0% (inactive)

Question: With `CCOC(=O)N1CCN(C(=O)CN(C)S(=O)(=O)c2ccc(OC)c(OC)c2)CC1` as the molecule, how does the inhibition read?
Answer: 0% (inactive)

Question: How did the inhibition turn out when `COCCOC(=O)C1=C(C)N=c2s/c(=C\c3cccs3)c(=O)n2C1c1cccs1` (stereo not given) was run?
Answer: 1% (inactive)

Question: How did the inhibition turn out when `O=C(c1ccc2c(c1)OCCO2)N1CCCCC1` was run?
Answer: 1% (inactive)

Question: `O=C(CNCC1CCCO1)Nc1ccccc1-n1cccc1` (stereo not given) was tested. Which inhibition did it give?
Answer: 2% (inactive)

Question: `CCCCCCNC(=O)Cc1c(O)c2ccccc2[nH]c1=O` was tested. Which inhibition did it give?
Answer: 5% (inactive)

Question: For `CN(Cc1ccccc1)C(=O)CNC(=O)Cn1cnc2ccccc2c1=O`, which inhibition is on record?
Answer: 0% (inactive)

Question: Which inhibition does the source give for `CN(CC(=O)Nc1cccnc1)S(=O)(=O)c1cc(Cl)ccc1Cl` here?
Answer: 0% (inactive)

Question: For `CCOC(=O)C1=C(Cn2cnc3ccccc32)NC(=O)NC1c1cc(C)ccc1C` (stereo not given), which inhibition is on record?
Answer: 0% (inactive)

Question: For `CC(=O)Nc1ccc(S(=O)(=O)N2CCN=C2C)cc1`, which inhibition is on record?
Answer: 3% (inactive)

Question: How did the inhibition turn out when `Cn1cccc1Cc1nnc(SCC(=O)Nc2ccc(F)cc2)n1-c1ccc(F)cc1` was run?
Answer: 4% (inactive)

Question: How did the inhibition turn out when `O=C(CSC1=NC(=O)C(Cc2ccccc2)C(=O)N1)NC1CCCCC1` (stereo not given) was run?
Answer: 0% (inactive)

Question: With `CC(C)(C)n1ncc2c(=O)n(CC(=O)NCc3ccccc3)cnc21` as the molecule, how does the inhibition read?
Answer: 0% (inactive)

Question: With `O=C(c1ncc[nH]1)c1ccccc1C(=O)N1CCOCC1` as the molecule, how does the inhibition read?
Answer: 1% (inactive)

Question: How did the inhibition turn out when `CCOC(=O)c1cc(CC)sc1NC(=O)CCC(=O)O` was run?
Answer: 2% (inactive)

Question: `CCOc1ccccc1C1CC(=O)Nc2cc3c(cc21)OCO3` (stereo not given) was tested. Which inhibition did it give?
Answer: 0% (inactive)

Question: `Cn1c(=O)c2c(nc(SCCCO)n2Cc2ccccc2Cl)n(C)c1=O` was tested. Which inhibition did it give?
Answer: 3% (inactive)

Question: Which inhibition does the source give for `Cc1cc(Br)ccc1NC(=O)CCN1C(=O)c2ccncc2C1=O` here?
Answer: 0% (inactive)

Question: With `CCn1c(CC(=O)Nc2cccc(OC)c2)nnc1SCC(=O)Nc1nccs1` as the molecule, how does the inhibition read?
Answer: 0% (inactive)

Question: Which inhibition does the source give for `O=C(CCCCCn1c(SCc2ccncc2)nc2ccccc2c1=O)NCc1ccco1` here?
Answer: 0% (inactive)

Question: How did the inhibition turn out when `CCOC(=O)N1CCN(C(=O)CCc2c(C)nc3c(c(C)nn3-c3ccc(C)c(C)c3)c2C)CC1` was run?
Answer: 0% (inactive)

Question: With `CCOC(=O)CC(=O)c1cc(OC)c(OC)c(OC)c1` as the molecule, how does the inhibition read?
Answer: 0% (inactive)

Question: How did the inhibition turn out when `CCc1nn2c(N3CCOCC3)cc(C)nc2c1-c1ccc(F)cc1` was run?
Answer: 0% (inactive)

Question: Which inhibition does the source give for `Cc1ccccc1Cn1c(=O)c2c(nc3n2CCCN3Cc2ccccc2)n(C)c1=O` here?
Answer: 0% (inactive)

Question: Which inhibition does the source give for `COCCN1C(=O)C(=O)/C(=C(/O)c2cccc(S(=O)(=O)N(C)C)c2)C12C(=O)N(C)c1ccccc12` (stereo not given) here?
Answer: 8% (inactive)

Question: For `COC(=O)CCN1CCC(C(N)=O)CC1`, which inhibition is on record?
Answer: 1% (inactive)

Question: How did the inhibition turn out when `COc1ccccc1-c1nc2n(n1)C(c1cccs1)C(C(=O)Nc1cccnc1)=C(C)N2` (stereo not given) was run?
Answer: 0% (inactive)

Question: Which inhibition does the source give for `Cc1ccc(CCNC(=O)C2CCC(=O)N2C2CCCC2)cc1` (stereo not given) here?
Answer: 0% (inactive)
